Compound activity from PubChem.
An excerpt weighted towards active compounds, which were near 19% of everything screened.
KB-3-1 tox – KB-3-1 parental cell cytotoxicity; KB-3-1 viability, CellTiter-Glo ATP luminescence, 72 h; Potency, µM (highest dose often 46.1 µM), usual class: cytotoxic; 400,000 compounds, 1.4% hits; also: nearly all actives have a fitted effect of over 60% in size
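KB-3-1 cells, DMEM (no phenol red) + 10% FBS; compound by pin transfer, 72 h, 37 °C. Readout: CellTiter-Glo luminescence after 10 min. Data normalized, curve-fitted.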
KB-V1 cytotox – kills drug-selected multidrug resistant KB-V1 cells | KB-V1 MDR cells viability, CellTiter-Glo, 72 h | 400,000 compounds, 3.4% hits | Potency, µM (highest dose often 46.1 µM), usual class: cytotoxic; also: nearly all actives have a fitted effect of over 60% in size
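Cytotoxicity via CellTiter-Glo luminescence after 72 h compound exposure at 37 degrees C. Cells: drug-selected KB-V1 line, DMEM phenol-red free plus 10% FBS. Compounds tested at multiple concentrations; normalized data fitted to concentration-effect curves.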
HT1080NT lethal – kills 2HG-producing HT-1080-NT fibrosarcoma cells. 360,000 compounds, 1.6% hits. Potency, µM (highest dose often 46.1 µM), usual class: cytotoxic. HT-1080-NT fibrosarcoma viability, CellTiter-Glo ATP luminescence, 48 h. AID 686970;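 also: NT is the 2HG producing partner of a matched IDH1 knockdown line; nearly all actives have a fitted effect of over 55% in size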
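Viability by CellTiter-Glo luminescence after 48 h compound exposure at 37C of HT-1080-NT cells (750/well, RPMI, 5% FBS). % activity scaled between DMSO wells and medium-only wells, then curve-fitted and categorized by curve class.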
HT1080 IDH1KD tx – toxicity to HT-1080 IDH1 knockdown cells (counter line); HT-1080 IDH1 knockdown viability, ATP luminescence, 48 h; Potency, µM (highest dose often 46.1 µM), actives largely listed as cytotoxic; 360,000 compounds, 2% hits
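After a 2 h attachment period, IDH1KD HT-1080 cells took pin-transferred compound for 48 h at 37 °C; ATP-based luminescence after 10 min room-temperature reagent incubation reported viability.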
TDP1 cell noCPT – qHTS for Inhibitors of human tyrosyl-DNA phosphodiesterase 1 (TDP1): qHTS in cells in absence of CPT. Potency, µM (highest dose often 46.2 µM), usual class: inhibitors. 420,000 compounds, 15% hits. AID 686978, 2013. DT40 Tdp1-/- hTDP1 cells, no CPT, ATP luminescence, 48 h; also: nearly all actives have a fitted effect of over 55% in size
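Growth of hTDP1-complemented DT40 Tdp1-knockout cells is measured by ATP luminescence after at least 48 hr compound exposure at 37 °C, with DMSO substituting for the 20 nM CPT used in the parallel screen.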
TDP1 cell CPT – growth inhibition of DT40 Tdp1-/-;hTDP1 cells with camptothecin (screen for TDP1 inhibitors); chicken DT40 Tdp1-/-;hTDP1 cells + 20 nM CPT, ATP luminescence, 48 h; Potency, µM (top dose mostly 46.2 µM), most hits filed as inhibitors; 420,000 compounds, 12% hits; also: nearly all actives have a fitted effect of over 55% in size
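Cell growth measured by CellTiter-Glo luminescence after a minimum 48 h, 37 C compound exposure with 20 nM CPT in Tdp1-knockout DT40 cells stably expressing hTDP1, seeded 400/well; qHTS titration format.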
A number is an active result; n = inactive; u = inconclusive; x = not tested or not shown; [ ] = dose if it differs, or a comment. Calls follow the shape of the dose curve; as a rule, active = well fitted curve in the direction sought with a large enough effect; inconclusive = small, poorly fitted or top-dose-only effect, or another doubt; inactive = no such curve, though single readings can be large; an effect the other way counts as inactive or inconclusive.

SMILES	KB-3-1 tox	KB-V1 cytotox	HT1080NT lethal	HT1080 IDH1KD tx	TDP1 cell noCPT	TDP1 cell CPT
COc1ccc(O)c(C(=O)c2cc(C#N)c(=O)n(Cc3ccccc3)c2)c1	n	u	n	n	u	u
COC(CNC(=O)c1cccnc1)OC	n	n	n	n	n	n
O=C(CCC1N=C2c3ccccc3N=C(SCc3ccccc3F)N2C1=O)NCc1ccc(F)cc1 (configuration not stated)	n	n	x	x	26µM	u
COc1ccc(-c2noc(CCC(=O)NCc3ccco3)n2)cc1	n	n	n	n	n	n
Cc1nc(-c2ccc(NS(=O)(=O)c3ccccc3)cc2)cs1	n	n	n	n	n	n
Cc1sc2nc(CN3CCCC3)nc(N3CCN(S(=O)(=O)c4cccs4)CC3)c2c1C	u	18µM	u	16µM	18µM	u
COC(=O)c1ccc(C(=O)OC)c(NC(=O)C2CCCO2)c1 (configuration not stated)	n	u	n	n	n	n
COCc1cc(=O)oc2cc(NC(=O)c3ccc(C(C)(C)C)cc3)ccc12	n	n	n	n	15µM	9.2µM
Cc1ccc(S(=O)(=O)Nc2ccccc2C=Nc2cccc(C)c2C)cc1	n	n	n	n	u	u
Cc1ccc(Cn2c(=O)n(Cc3ccco3)c(=O)c3oc4ccccc4c32)cc1	n	n	x	x	n	n
Cc1ccc(CN2CCC(=O)N(Cc3ccccn3)CC2)c(C)c1	x	x	x	x	n	n
CC(C)N1C(=O)C(=O)N(CC(=O)N2c3ccccc3CC2C)C1=O (configuration not stated)	n	n	n	n	n	n
Cc1ccc(S(=O)(=O)Nc2ccc(S(=O)(=O)NC(C)(C)C)cc2)cc1	u	18µM	n	n	n	n
CC(=O)N1CCN(C(=S)c2ccc(Cl)cc2)CC1	n	n	n	n	n	n
NC(Cc1ccccc1)c1csc(Nc2nncc3ccccc23)n1 (configuration not stated)	u	23µM	u	u	23µM	21µM
O=C(Nc1cccc(NC(=O)c2ccccc2[N+](=O)[O-])n1)c1ccccc1[N+](=O)[O-]	n	n	n	n	9.2µM	6.5µM
Cc1ccc(NC(=O)c2nn(C)c3c2CS(=O)(=O)c2ccccc2-3)c(Cl)c1	n	n	x	x	n	n
CSc1ccc(CCNC(=O)c2c(C)oc3ncn(C)c(=O)c23)cc1	n	n	x	x	18µM	u
Cc1cccc(NC(=O)c2nc[nH]c2C(=O)Nc2cccc(C)c2)c1	n	n	n	u	10µM	u
CN(C)S(=O)(=O)c1cccc(NC(=O)c2cc(=O)[nH]c(=O)[nH]2)c1	n	n	n	n	n	n
COCCCNCCOCCOc1ccccc1-c1ccccc1	n	23µM	n	n	u	u
CCNC(=S)Nc1cccc(S(=O)(=O)Nc2ccccc2OC)c1	n	n	n	n	23µM	u
COc1ccccc1NC(=O)c1nn(C)c2c1CS(=O)(=O)c1ccccc1-2	n	n	x	x	n	n
CN(C)c1cccc(-c2ncnc(N3CCC(C(N)=O)CC3)n2)c1	n	n	x	x	x	x
CCOC(=O)c1cc2c(=O)n3ccccc3nc2n(C(C)C)c1=NC(=O)c1c(-c2c(F)cccc2Cl)noc1C	u	u	n	n	8.2µM	8.2µM
SMILES	KB-3-1 tox	KB-V1 cytotox	HT1080NT lethal	HT1080 IDH1KD tx	TDP1 cell noCPT	TDP1 cell CPT
CCO[C@H]1OC(C(=O)Nc2ccccc2)=C[C@@H](c2ccc(Br)cc2)[C@@H]1CCCO	n	n	u	u	18µM	16µM
O=C(NC(=S)NC1CCSC1=O)c1cccs1 (configuration not stated)	n	n	n	n	29µM	n
O=C(CSc1ccccc1F)NCCN1C(=O)CSC1=O	n	n	n	n	n	n
CN(Cc1ccccc1)C(=O)COc1ccc2ccccc2c1	n	n	n	n	n	n
Cc1cccc(N2CCN(c3ncnc4c3nc3n4CCCCC3)CC2)c1C	n	n	x	x	u	26µM
COC(=O)c1ccc(Cn2c(C)c(C(=O)NCc3ccc(Cl)c(Cl)c3)sc2=O)o1	n	u	u	u	21µM	u
CCn1c(SCC(=O)Nc2ccc(C(C)=O)cc2)nc2nc3c(cc2c1=O)COC(C)(C)C3	n	n	n	n	n	n
